Test results taken from PubChem BioAssay (NCI).
Compounds without any hit were thinned out: in the full panel of roughly 83,000, 20% have a hit.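 Percent growth is the endpoint: 0 to 100 indicates growth inhibition (40 means 60% inhibition), 0 means no net growth, and negative values indicate cell death.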 Activity calls are given as the source filed them. Rule for the calls: active = growth percent below 10; inactive = the rest.

Legend:
Assay in all cases: NCI-60 one-dose screen, 48 h (100 = growth as untreated, 0 = no growth, -100 = all killed)
[1] = system: SK-MEL-2 melanoma; conditions: 10 µM unless noted
[2] = system: EKVX NSCLC; conditions: 10 µM unless noted
[3] = system: SN12C renal; conditions: 10 µM unless noted
[4] = system: UO-31 renal; conditions: 10 µM unless noted
[5] = system: TK-10 renal; conditions: 10 µM unless noted
[6] = system: ACHN renal; conditions: 10 µM unless noted
[7] = system: CAKI-1 renal; conditions: 10 µM unless noted
[8] = system: A498 renal; conditions: 10 µM unless noted
[9] = system: CCRF-CEM leukemia; conditions: 10 µM unless noted
[10] = system: MOLT-4 leukemia; conditions: 10 µM unless noted
[11] = system: SR leukemia; conditions: 10 µM unless noted
[12] = system: RPMI-8226 leukemia; conditions: 10 µM
[13] = system: OVCAR-8 ovarian; conditions: 10 µM unless noted
[14] = system: OVCAR-5 ovarian; conditions: 10 µM unless noted
[15] = system: OVCAR-4 ovarian; conditions: 10 µM unless noted
[16] = system: SK-OV-3 ovarian; conditions: 10 µM
[17] = system: IGROV1 ovarian; conditions: 10 µM unless noted
[18] = system: OVCAR-3 ovarian; conditions: 10 µM unless noted
[19] = system: HS 578T breast; conditions: 10 µM unless noted
[20] = system: NCI/ADR-RES ovarian; conditions: 10 µM unless noted

Measured: growth

COc1ccc(OC)c(C2C(C#N)=C(N)Oc3cc(O)ccc32)c1 (centres undefined)
inactive: [1] 96.5% | [2] 88.7% | [3] 98% | [4] 81.7% | [5] 91.1% | [6] 94.4% | [7] 73.5% | [8] 92.2% | [9] 88.2% | [10] 88.2% | [11] 80% | [12] 84.5% | [13] 100% | [14] 97% | [15] 101% | [16] 97.2% | [17] 105% | [18] 111% | [19] 94% | [20] 94.7%

COc1cc(/C=C2\C(=O)Nc3ccccc32)cc(OC)c1O
inactive: [1] 50.4% | [2] 110% | [3] 77% | [4] 60% | [5] 88.5% | [6] 77% | [7] 37.7% | [8] 52.5% | [9] 26.7% | [12] 46.6% | [13] 78.5% | [14] 112% | [15] 89.1% | [16] 93.5% | [17] 70.2% | [18] 46.9% | [19] 18.4% | [20] 19.1%
active: [10] 0.624% | [11] -10.3%

CSC1=CC(=O)c2ccccc2C1=O
inactive: [1] 96.1% | [2] 89.6% | [3] 97% | [4] 28% | [5] 97.9% | [6] 24% | [7] 33.6% | [8] 91.5% | [12] 44% | [13] 46.8% | [14] 103% | [19] 81.4% | [20] 74%
active: [9] -16.7% | [10] -21.7% | [11] -33.5% | [15] -34.7% | [17] -75.7% | [18] -96.2%

COc1cccc(C2C3=C(COC3=O)N(CCO)c3cc4c(cc32)CCC4)c1 (centres undefined)
inactive: [1] 36.8% | [2] 27.9% | [3] 19.5% | [4] 42.3% | [5] 53.8% | [6] 35.5% | [9] 20.9% | [10] 24.3% | [11] 29.4% | [12] 28.1% | [13] 20.9% | [14] 32.9% | [15] 10.3% | [16] 20.9%
active: [7] 4.92% | [8] -19.8% | [17] 8.37% | [18] -46% | [19] 2.16% | [20] -43.2%

COc1cc(CNCCCN2C(=O)c3ccc4c5c(ccc(c35)C2=O)C(=O)N(CCCNCc2cc(OC)c(OC)c(OC)c2)C4=O)cc(OC)c1OC
active: [1] -71.8% | [2] -72.9% | [3] -98.9% | [4] 4.39% | [5] -28.5% | [6] -24.5% | [8] -11.5% | [9] 0.649% | [10] -12.6% | [11] -3.1% | [12] -18.5% | [13] -52% | [14] -67.7% | [15] -97% | [16] -59.6% | [17] -51.2% | [18] -27.7% | [19] -34.1%
inactive: [7] 36.9% | [20] 71.1%

Clc1ccc(C2=NN(c3ccccc3)[C@H](c3cn(-c4ccccc4)nc3-c3ccccc3)C2)cc1
inactive: [1] 97.7% | [2] 94.9% | [3] 103% | [4] 94.8% | [5] 114% | [6] 103% | [7] 99.9% | [8] 109% | [9] 116% | [10] 93.6% | [11] 118% | [12] 112% | [13] 106% | [14] 97.8% | [15] 105% | [16] 107% | [17] 104% | [18] 113% | [19] 131% | [20] 105%

Cc1ccc(S(=O)(=O)c2ccc3[nH]c(=O)[nH]c(=O)c3c2)cc1
inactive: [1] 100% | [2] 122% | [3] 97.7% | [4] 96.1% | [5] 93.8% | [6] 109% | [7] 97.1% | [8] 102% | [9] 91.4% | [10] 94.6% | [11] 82.3% | [12] 95.6% | [13] 95.2% | [14] 107% | [15] 97.9% | [16] 97.2% | [17] 104% | [18] 110% | [19] 101%

CC(C)N1CCN(c2ccc(OC[C@H]3CO[C@](Cn4cncn4)(c4ccc(Cl)cc4Cl)O3)cc2)CC1
inactive: [1] 95% | [2] 91.4% | [3] 81.2% | [4] 98.7% | [5] 91.5% | [6] 102% | [7] 79.3% | [8] 76.7% | [9] 82.6% | [10] 86.2% | [11] 58.1% | [12] 88.7% | [13] 100% | [14] 85.1% | [15] 99.2% | [16] 94% | [17] 104% | [18] 102% | [19] 84%

COc1cc(/C=C/c2cc(/C=C/c3ccc(O)c(OC)c3)n(-c3ccccc3)n2)ccc1O
active: [1] -48.1% | [2] -38.8% | [3] -3.11% | [4] -44.6% | [5] 6.18% | [6] 2.77% | [7] -60.4% | [8] -25.2% | [9] -5.12% | [10] -39.9% | [11] -13.9% | [12] -33.6% | [13] -13.1% | [14] -7.74% | [15] 4.49% | [16] -53.1% | [17] -21.2% | [18] -46.9% | [19] -13% | [20] 3.18%

O=C1OCC2=C1C(c1ccc3c(c1)OCO3)CC(=O)N2c1cccc(Cl)c1 (centres undefined)
inactive: [1] 103% | [2] 96.3% | [3] 95.9% | [4] 85.1% | [5] 99.6% | [6] 103% | [7] 90.2% | [8] 84.6% | [9] 90.9% | [10] 95.2% | [11] 98.6% | [12] 90.1% | [13] 102% | [14] 106% | [15] 93.5% | [16] 97.5% | [17] 104% | [18] 109% | [19] 94.5% | [20] 98.9%

FC(F)(F)Oc1ccc2c(c1)C[C@H]1C[C@@H](c3ccoc3)N2O1
inactive: [1] 118% | [2] 93.9% | [3] 110% | [4] 100% | [5] 97.4% | [6] 94% | [7] 82.6% | [8] 93.2% | [9] 102% | [10] 96.4% | [11] 98.3% | [12] 92.3% | [13] 101% | [14] 91.5% | [16] 106% | [17] 108% | [18] 112% | [20] 98.3%

OB(O)c1ccccc1
inactive: [1] 107% | [2] 108% | [3] 112% | [4] 91.3% | [5] 105% | [6] 107% | [7] 96.5% | [8] 106% | [9] 100% | [10] 96.9% | [11] 88% | [12] 102% | [13] 105% | [14] 108% | [15] 115% | [17] 114% | [18] 114% | [19] 102% | [20] 104%

COc1ccc(Sc2ccc3[nH]c(=O)nc(N)c3c2)cc1
inactive: [1] 104% | [2] 95.5% | [3] 101% | [4] 99.2% | [5] 105% | [6] 107% | [7] 106% | [8] 98.6% | [9] 95.3% | [10] 97.7% | [11] 87.1% | [12] 104% | [13] 98% | [14] 100% | [15] 99.7% | [16] 104% | [17] 109% | [18] 115% | [19] 106% | [20] 103%

O=C1C=CC(=O)N1CCCCCCCCCCN1C(=O)C=CC1=O
inactive: [1] 96% | [2] 97.8% | [3] 94.8% | [4] 48.2% | [5] 106% | [6] 80.3% | [7] 15.2% | [8] 147% | [9] 16.5% | [10] 18.3% | [11] 29.1% | [12] 52.9% | [13] 78.2% | [14] 103% | [15] 102% | [16] 126% | [17] 69.5% | [18] 38.2% | [19] 67.4% | [20] 73.1%

O=C1CN2CCC1C/C2=C\c1ccnc2c(Cl)cccc12 (centres undefined)
inactive: [1] 85.8% | [2] 95.7% | [3] 94.3% | [4] 75.5% | [5] 127% | [6] 91.2% | [7] 93.9% | [8] 159% | [9] 96.8% | [10] 97.1% | [12] 62.2% | [13] 99.4% | [14] 103% | [15] 93.6% | [16] 94.1% | [17] 95.3% | [18] 123% | [19] 219% | [20] 101%
active: [11] -24%

CC1(C)CC(=O)C2=C(C1)Nc1cc3c(cc1C2c1ccc(F)cc1)OCO3 (centres undefined)
inactive: [1] 91.3% | [2] 92.3% | [3] 106% | [4] 74% | [5] 99.4% | [6] 98.6% | [7] 96.4% | [8] 82% | [9] 86.4% | [10] 83.1% | [11] 90.4% | [12] 92.1% | [13] 97% | [14] 107% | [15] 93.9% | [16] 97.6% | [17] 100% | [18] 103% | [19] 88.3% | [20] 90.7%
